Screening results deposited in PubChem BioAssay by National Center for Advancing Translational Sciences (NCATS).
DT40 TDP1 CPT – DT40-hTDP1 cell growth loss with CPT; chicken DT40 Tdp1-/-;hTDP1 cells + 20 nM CPT, ATP luminescence, 48 h; Potency, µM (series often up to 46.2 µM), for the others: at the highest dose activity change, negative = growth inhibition, most hits filed as inhibitors; 12% of 420,000 active; AID 686979; also: nearly all actives have a fitted effect of over 55% in size
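Chicken DT40 Tdp1-/- cells complemented with human TDP1, 400 cells/well, exposed to compounds plus 20 nM camptothecin for at least 48 h at 37 C; viability read as ATP content by CellTiter-Glo luminescence.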
TDP1 block – inhibitors of human tyrosyl-DNA phosphodiesterase TDP1. Potency, µM (top dose mostly 130 µM), inactives show at the highest dose activity change, negative = inhibition, most hits filed as inhibitors. AID 485290. 0.28% of 350,000 active. recombinant TDP1, AlphaScreen DNA substrate cleavage. Q9NUW8; also: nearly all actives have a fitted effect of over 40% in size
Target sequence (Q9NUW8 whole entry, looked up): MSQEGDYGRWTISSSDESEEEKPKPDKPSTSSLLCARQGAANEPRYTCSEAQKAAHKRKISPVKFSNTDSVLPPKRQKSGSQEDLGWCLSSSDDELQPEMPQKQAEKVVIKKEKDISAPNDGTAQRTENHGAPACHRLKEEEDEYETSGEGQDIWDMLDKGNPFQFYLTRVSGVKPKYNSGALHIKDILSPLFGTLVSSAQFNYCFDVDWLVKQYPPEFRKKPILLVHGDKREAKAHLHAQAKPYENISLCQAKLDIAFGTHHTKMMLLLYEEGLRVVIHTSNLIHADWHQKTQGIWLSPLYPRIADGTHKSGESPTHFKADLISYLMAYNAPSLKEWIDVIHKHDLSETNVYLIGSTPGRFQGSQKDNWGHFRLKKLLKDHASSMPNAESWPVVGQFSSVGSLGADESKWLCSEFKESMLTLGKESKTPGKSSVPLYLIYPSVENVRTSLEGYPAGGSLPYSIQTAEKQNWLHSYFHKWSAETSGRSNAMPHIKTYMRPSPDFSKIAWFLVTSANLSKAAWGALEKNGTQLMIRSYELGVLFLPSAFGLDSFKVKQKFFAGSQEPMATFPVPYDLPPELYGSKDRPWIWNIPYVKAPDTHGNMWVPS
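Tdp1 1 nM final; 15 min RT w/ cpd; substrate 15 nM, 5 min; beads 10 ug/ml, 10 min; AlphaScreen read. Neg ctrl: no enzyme.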
Gal4-VP16 FLuc – inhibits Gal4-VP16 luciferase reporter, ROR gamma counter-screen. Potency, µM (doses to about 53.6 µM), inactives show top-dose activity, negative = inhibition, most hits filed as inhibitors. Drosophila S2 Gal4-VP16 UAS-luciferase, luminescence, 20 h. 3.5% of 310,000 active;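 also: Gal4-VP16 expression switched on by copper sulfate through the metallothionein promoter; nearly all actives have a fitted effect of over 50% in size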
RORg inh – blocks mouse ROR gamma transcriptional activity; Drosophila S2 Gal4-RORgamma UAS-luciferase reporter, 20 h; 5.4% of 310,000 active; AID 2551; P51450; Potency, µM (top dose mostly 53.6 µM), without a hit: at the highest dose activity change, negative = inhibition, usual class: inhibitors; also: nearly all actives have a fitted effect of over 60% in size
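Read-out: Photinus luciferase luminescence; inhibitors lower reporter signal. Insect Schneider cells with Gal4-ROR gamma fusion under metallothionein promoter, UAS reporter; 700 uM final copper sulfate induction, 20 hr, ambient temperature.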
TDP1 cell noCPT – qHTS for Inhibitors of human tyrosyl-DNA phosphodiesterase 1 (TDP1): qHTS in cells in absence of CPT. DT40 Tdp1-/- hTDP1 cells, no CPT, ATP luminescence, 48 h. 15% of 420,000 active. Potency, µM (highest dose often 46.2 µM), without a hit: at the highest dose activity change, negative = growth inhibition, usual class: inhibitors; also: nearly all actives have a fitted effect of over 55% in size
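Luminescent ATP content (CellTiter-Glo) served as the growth readout. Knockout chicken DT40 cells expressing human TDP1 were exposed to compounds without camptothecin for a minimum 48 hr at 37 °C.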
Numbers without * were called inactive; ? = inconclusive; . = no result given; [ ] = another dose, or the depositor's remark. An excerpt weighted towards active compounds, which were near 19% of everything screened. Calls follow the shape of the dose curve; as a rule, active = well fitted curve in the direction sought with a large enough effect; inconclusive = small, poorly fitted or top-dose-only effect, or another doubt; inactive = no such curve, though single readings can be large; an effect the other way counts as inactive or inconclusive. % is scaled to controls: 0 for no effect and ±100 for the full control effect; potency is read from the fitted curve at half-maximal effect.

SMILES	DT40 TDP1 CPT	TDP1 block	Gal4-VP16 FLuc	RORg inh	TDP1 cell noCPT
CC1(C(=O)NS(=O)(=O)Cc2ccccc2C(F)(F)F)CCN1C(=O)c1ccccc1 (stereo unspecified)	-29%	.	.	.	-7%
CC(C)(O)C(=O)NN(C(=O)c1ccccc1)c1ccc2ccccc2c1	-14%	-8%	-16%	0%	-13%
COc1ccc(O)c(CN2CCC3(CC2)c2ccccc2[C@@H](NC(=O)c2cccc(F)c2)[C@@H]3OC)c1	-6%[9.04 µM]	.	.	.	16µM*
O=S(=O)(Cc1ccccc1)c1cnc2ccccc2n1	16µM*	5%	-2%	?	16µM*
Cc1ccc(C(=O)CC(=O)c2ccccc2C)c(O)c1	2.6µM*	.	5.6µM*	3.5µM*	2.3µM*
O=C(NCCN1CCOCC1)C1CCC(=O)N1Cc1ccccc1Cl (stereo unspecified)	12%	5%	-2%	14%	-1%
CN(C)CCNC(=O)c1cc2sc3ccccc3c2s1	?	1%	-5%	-22%	23µM*
COc1ccc(C(=O)NCCCN2CCOCC2)cc1S(=O)(=O)N1CCCc2ccccc21	-1%	2%	3%	-2%	-16%
CCOC(=O)N1CCN(C(=O)CCc2ccc(S(=O)(=O)NCC(C)C)cc2)CC1	0%	.	.	.	-4%
CCCC(=O)Nc1ccc(NC(=O)c2ccco2)c(OC)c1	-15%	6%	?	17%	-2%
COC(=O)[C@]12CCCCC=C1N(Cc1ccccc1)C(=O)[C@H](CC(=O)NCC13CC4CC(CC(C4)C1)C3)C2	18µM*	.	.	.	?
COc1ccc(CNC(=O)c2cc(-c3ccccc3O)n[nH]2)cc1	-10%	-3%	-6%	13%	-5%
COc1ccc(CNC(=O)c2ccc3[nH]c(C)c(C)c3c2)c(OC)c1	-9%	5%	.	.	?
Cc1ccc(/C=N/n2c(C)nnc2C)o1	?	3%	?	-31%	?
CCC(COC)Oc1cc(NCc2ccccc2)c2ncn(C(C)C)c2c1 (stereo unspecified)	26µM*	9%	.	.	18µM*
CCCCNC(=O)c1nc(C2CCN(S(=O)(=O)c3c(F)cccc3F)CC2)oc1-c1ccccc1	9.2µM*	.	.	.	18µM*
CC1CCN(c2oc(-c3cccs3)nc2S(=O)(=O)c2ccccc2)CC1	?	3%	.	.	21µM*
Cc1ccc(Cl)cc1N1CCN(C(=O)c2ccc(CS(=O)(=O)c3ccccc3C)o2)CC1	?	3%	.	.	18µM*
CCN(CC)CCN1C(=O)C(=O)/C(=C(/O)c2ccc(S(=O)(=O)N3CCOCC3)cc2)C1c1ccccc1 (stereo unspecified)	1%	10%	-13%	-9%	3%
Cc1nnsc1C(=O)Nc1ccc(S(=O)(=O)N2CCC(C)CC2)cc1	?	1%	-28%	27%	10µM*
Cc1cccnc1C(NC(=O)C1CCN(Cc2ccc(Oc3ccccc3)cc2)CC1)c1ccccc1 (stereo unspecified)	15µM*	.	.	.	18µM*
CCOc1ccccc1CNC(=O)c1oc2ccc3c(c2c1C)C(=O)CC(C)(C)O3	?	1%	.	.	13µM*
CCC(Cc1ccccc1)NC(=O)c1ccc2nc(N3CCC(C)CC3)sc2c1 (stereo unspecified)	21µM*	0%	.	.	10µM*
COC(=O)c1ccc(C)c(-n2c(=O)n(Cc3ccccc3)c(=O)c3[nH]cnc32)c1	?	.	6%	14%	21µM*
COc1ccccc1N1CCN(C(=O)CCc2nnc3ccc(N4CCOCC4)nn23)CC1	-17%	5%	1%	1%	2%
SMILES	DT40 TDP1 CPT	TDP1 block	Gal4-VP16 FLuc	RORg inh	TDP1 cell noCPT
Cc1sc2ncnc(SCC(=O)c3ccc(Cl)s3)c2c1C	.	8%	-10%	37%	.
Cc1cc(C)cc(NC(=O)Nc2ccc(-n3ccc(C(F)(F)F)n3)cc2)c1	?	.	-9%	29%	21µM*
COc1ccc(OC)c(CCNC(=O)c2ccc(CS(=O)(=O)c3ccc(Br)cc3)o2)c1	21µM*	8%	-3%	11%	?
CCn1c(=O)c(C(=O)NCc2ccc(F)cc2)c(O)c2ccccc21	9.2µM*	-7%	?	13µM*	?
COCCN(Cc1ccccc1)C(=O)c1cccc(S(=O)(=O)N2CCN(c3ccccc3)CC2)c1	?	9%	.	.	16µM*
NC(=O)CC(NC(=O)c1ccc(Br)cc1)c1ccc(N2CCN(c3ccccn3)CC2)c([N+](=O)[O-])c1 (stereo unspecified)	23µM*	5%	-8%	28%	21µM*
Cc1ccc(-n2ncc(C(=O)NCc3ccccc3C)c2-n2cccc2)cc1	?	0%	.	.	23µM*
Clc1cccc(-c2nc(-c3ccccn3)no2)c1	-21%	1%	8.9µM*	5µM*	?
O=C(NCCC1=CCCCC1)C(=O)NCC1OCCCN1S(=O)(=O)c1ccc(F)cc1 (stereo unspecified)	-15%	-7%	-9%	21%	?
Cc1cc(C)n(C(C)CC(=O)NCc2ccc(N(C)C)cc2)n1 (stereo unspecified)	-17%	3%	.	.	-6%
COC(=O)[C@@]1(Cc2ccc(F)cc2)[C@H]2c3cc(C(=O)N4CCCC4)n(Cc4ccc(S(C)(=O)=O)cc4)c3C[C@H]2CN1C(=O)c1ccccc1	?	15%	-7%	40%	18µM*
COCCNc1nnc(SCC(=O)c2ccc3c(c2)OCO3)s1	-9%	8%	-4%	-8%	-17%
C[n+]1c(/C=C/c2ccc(F)cc2)ccc2ccccc21	3.5µM*	.	.	.	2.5µM*
CC(C)(C)c1ccc(-c2nc(SCCOc3ccc(Cl)cc3)n3[nH]c(=O)cc3n2)cc1	18µM*	5%	.	.	-80%
COc1ccc(C=CC(=O)c2ccc(OCc3ccccc3)c(OC)c2)cc1OC	26µM*	.	.	.	18µM*
COCCCNC(=O)C1CCN(Cc2nc(-c3ccc(OC)c(OC)c3)oc2C)CC1	18%	0%	.	.	0%
CCOC(=O)C1CCCN(C(=O)CCC(=O)Nc2ccc3nc(N4CCOCC4)cc(C)c3c2)C1 (stereo unspecified)	-13%	3%	11%	9%	?
Cc1sc2ncnc(N3CCC(C(=O)NNC(=O)c4ccc(Cl)cc4)CC3)c2c1C	16µM*	-15%	.	.	15µM*
CCOC(=O)[C@]12CCCC=C1N(Cc1ccc3c(c1)OCO3)C(=O)[C@H](CC(=O)NCCc1ccccc1OC)C2	?	.	.	.	16µM*
Cc1c(C(=O)N2CCCC2)oc2c1-c1nn(CC(=O)NCc3ccccc3Br)cc1CC2	?	8%	.	.	21µM*
Nc1c(-c2ccc(Cl)cc2)cnc2c(-c3ccccc3)cnn12	-25%	.	-7%	22µM*	-15%
C/C(N)=C(/C#N)C(=O)COC(=O)CNS(=O)(=O)c1ccc(F)c(F)c1F	-17%	.	-9%	-15%	-34%
CCCNC(=O)C1(C)CCCN(C/C=C/c2ccccc2)C1 (stereo unspecified)	-24%	.	.	.	-25%
O=C(O)c1sccc1S(=O)(=O)Nc1ccccc1N1CCCCC1	.	8%	10%	26%	.
